# Laboratory results as given in PubChem BioAssay (NCI).
# This is part of a sample that, as a whole, favours compounds with a hit. Of some 79,000 tested, about 15% had one in any assay. Values without a mark were called inactive. Activity calls are given as the source filed them. Rule as the data show it: active = growth inhibition above about 70%; inactive = the rest.
# Assays:
# [1] = NCI Yeast Anticancer Drug Screen. Data for the rad50 strain (AID 155);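 also: 0% = growth of vehicle-only cultures of the same strain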; conditions: S. cerevisiae rad50 strain growth inhibition, active compounds read high
# Outline: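 Readout: growth inhibition relative to vehicle-treated cultures. Compound exposure was carried out in a genetically defined yeast strain deficient in DNA damage repair.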
# [2] = NCI Yeast Anticancer Drug Screen. Data for the mec2-1 strain (AID 157); conditions: S. cerevisiae mec2-1 strain, active compounds read high
# Outline: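 mec2-1 yeast strain, carrying an alteration in DNA damage repair or cell cycle control, was exposed to compounds; growth inhibition was measured relative to vehicle-treated controls.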
# [3] = NCI Yeast Anticancer Drug Screen. Data for the sgs1 mgt1 strain (AID 161);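 also: 0% = growth of cultures given vehicle only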; conditions: S. cerevisiae sgs1 mgt1 strain, active compounds read high
# Outline: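 This yeast growth screen uses a strain with defined DNA-repair lesions; compound-treated growth is compared with vehicle-treated growth.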
# [4] = NCI Yeast Anticancer Drug Screen. Data for the cln2 rad14 strain (AID 165);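 also: 0% = growth equal to vehicle treated cultures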; conditions: S. cerevisiae cln2 rad14 strain, active compounds read high
# Outline: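 Yeast carrying cln2 and rad14 alterations (cell cycle control and DNA damage repair) were exposed to compounds. Growth inhibition was measured against vehicle-treated controls.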
# [5] = NCI Yeast Anticancer Drug Screen. Data for the bub3 strain (AID 167); conditions: S. cerevisiae bub3 mutant strain, active compounds read high
# Outline: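 Readout: yeast growth inhibition, expressed relative to vehicle-only wells. The test organism is a mutant strain from a panel with lesions in DNA repair or checkpoint genes.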
# [6] = NCI Yeast Anticancer Drug Screen. Data for the mlh1 rad18 strain (AID 175); conditions: S. cerevisiae mlh1 rad18 strain growth inhibition, active compounds read high
# Outline: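 Growth inhibition of the yeast strain was measured after compound exposure and expressed relative to vehicle-treated controls. The strain carries defined defects in DNA damage repair.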
# [7] = at 5.0 µM (retest, dose inferred, filed as 0.5)
# [8] = at 50.0 µM (retest, dose inferred, filed as 5.0)
Compound,"growth inhibition [1, 7] [%]","growth inhibition [1, 8]",growth inhibition ([1]; at 50.0 µM),"growth inhibition [2, 7] [%]","growth inhibition [2, 8]",growth inhibition ([2]; at 50.0 µM),"growth inhibition [3, 7] [%]","growth inhibition [3, 8]",growth inhibition ([3]; at 50.0 µM),"growth inhibition [4, 7] [%]","growth inhibition [4, 8]",growth inhibition ([4]; at 50.0 µM),"growth inhibition [5, 7] [%]","growth inhibition [5, 8]",growth inhibition ([5]; at 50.0 µM),"growth inhibition [6, 7] [%]","growth inhibition [6, 8]",growth inhibition ([6]; at 50.0 µM)
CN(NC1OC(=O)c2ccccc21)c1ccc(C(F)(F)F)cc1[N+](=O)[O-] (stereo not given),46,39%,65.7%,33,36%,54.2%,43,49%,55.1%,25,31%,71.2% (active),43,69%,36.2%,47,48%,54.5%
SCCCCCCCCCCS,0,98% (active),98.9% (active),0,99% (active),99.4% (active),1,89% (active),99% (active),4,94% (active),87.3% (active),2,99% (active),97.5% (active),-1,96% (active),99.1% (active)
Cc1cccc(Cc2ccc(Cl)cc2)c1O,4,99% (active),99.3% (active),-1,100% (active),99.5% (active),5,99% (active),99.5% (active),-10,99% (active),99.3% (active),-6,99% (active),99.2% (active),-2,99% (active),99% (active)
OC1c2cccn2-c2cc(Cl)ccc2SC1c1ccccc1 (stereo not given),2,97% (active),97% (active),1,98% (active),82.3% (active),15,97% (active),96.2% (active),-7,97% (active),93.2% (active),24,97% (active),95.6% (active),8,97% (active),94.8% (active)
O=C(O)/C(Cl)=C(\Cl)C(=O)Nc1c(Cl)cccc1Cl,-9,7%,19.1%,-3,-7%,51.1%,-13,6%,38.2%,1,5%,36.4%,3,2%,29.2%,19,2%,16.1%
CC(=O)Oc1c(C)cc([N+](=O)[O-])cc1[N+](=O)[O-],-11,99% (active),99.7% (active),1,99% (active),99.8% (active),11,99% (active),99.8% (active),16,99% (active),98.9% (active),9,99% (active),99% (active),16,99% (active),99.7% (active)
CCCCCCCCCCCCNC(=O)C[n+]1ccc(C(N)=O)cc1,-34,72% (active),61.2%,-6,61%,49%,1,77% (active),74.2% (active),-6,86% (active),24.6%,-9,94% (active),29.2%,0,92% (active),41.8%
O=C(/C(=C/c1ccc2c(c1)OCO2)c1ccccc1)c1ccc(OCCN2CCCC2)cc1,-2,-4%,34.9%,3,-8%,58.5%,-3,-16%,31.1%,-2,-8%,12.8%,-7,-1%,3.45%,5,19%,7.35%
O=C1CCCCO1,1,3%,-15.8%,-1,-3%,-19.4%,0,-4%,-27.1%,3,-2%,19.4%,-1,-3%,-43.3%,0,1%,-4.85%
CN(C)c1ccc(/C=N/c2nc(-c3ccccc3)cs2)cc1,9,90% (active),94.9% (active),7,96% (active),98.4% (active),5,92% (active),98% (active),2,89% (active),97.2% (active),1,93% (active),93.2% (active),23,95% (active),97.8% (active)
